The source of these data is PubChem BioAssay.

In test [1] the target is Cell division control protein 42 homolog (Homo sapiens) (UniProt P60953). Briefly: inhibition of fluorescent GTP binding to constitutively active Cdc42 – biochemical, multiplex bead flow cytometry, Bodipy-FL-GTP, dose response (AID 1333;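 active = fitted half-maximal concentration within the tested dose range, moderate curve steepness, a statistically real signal drop, and little compound fluorescence or tag-binding interference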). In general terms: A flow cytometer gives signals particle by particle.
Cell division control protein 42 homolog (Homo sapiens), sequence (P60953 whole entry, looked up): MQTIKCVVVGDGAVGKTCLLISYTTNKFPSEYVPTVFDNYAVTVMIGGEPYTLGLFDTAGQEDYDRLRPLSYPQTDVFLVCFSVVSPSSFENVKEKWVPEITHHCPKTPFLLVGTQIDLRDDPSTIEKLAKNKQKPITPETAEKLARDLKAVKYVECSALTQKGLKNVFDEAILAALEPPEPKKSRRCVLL
Test [2] shares this target. Briefly: inhibition of fluorescent GTP binding to wildtype Cdc42 – biochemical, multiplex bead flow cytometry, Bodipy-FL-GTP, dose response (AID 1334). Conditions: bead-based flow cytometry, Bodipy-FL-GTP binding to GST-Cdc42; at 100 µM (top of the series) unless noted.
The target in test [3] is GTPase HRas (Homo sapiens) (UniProt P01112). Briefly: Ras wt fluorescent GTP loading blockade – biochemical, wildtype, multiplex bead flow cytometry, dose response (AID 1335;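 active = fitted half-maximal concentration within 10 nM to 100 µM, steepness 0.5 to 2, significant signal drop, low assay interference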). Conditions: bead-based flow cytometry, Bodipy-GTP binding to GST-Ras; at 100 µM (top of the series) unless noted.
GTPase HRas (Homo sapiens), sequence (P01112 whole entry, looked up): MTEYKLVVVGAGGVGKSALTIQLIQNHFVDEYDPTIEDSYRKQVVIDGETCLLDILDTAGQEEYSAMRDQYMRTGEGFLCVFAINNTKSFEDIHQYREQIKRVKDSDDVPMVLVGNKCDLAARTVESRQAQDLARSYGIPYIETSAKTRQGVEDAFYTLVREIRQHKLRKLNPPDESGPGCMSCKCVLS
For test [4], the system named is Ras-related protein Rab-7a (dog), GTP binding. Briefly: blockers of fluorescent GTP binding to Rab7 – biochemical, wildtype, multiplex bead flow cytometry, dose response (AID 1336; call rule not given here).
Test [5] has as its target Ras-related C3 botulinum toxin substrate 1 (Homo sapiens) (UniProt P63000). Briefly: inhibition of wildtype Rac1 nucleotide loading – biochemical, multiplex bead flow cytometry, dose response (AID 1340;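 active = dose curve with midpoint inside tested range, moderate steepness, plateau gap beyond fit error, low compound glow and bead-link interference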). Particulars: GST-Rac1 beads, Bodipy-FL-GTP binding; at 100 µM (top of the series) unless noted.
The target of test [6] is GTPase HRas (Homo sapiens) (UniProt P01112). Briefly: blockade of GTP loading onto mutant Ras – biochemical, activated mutant, multiplex bead flow cytometry, dose response (AID 1341;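 active = dose-response curve with midpoint inside the tested range, moderate steepness, significant amplitude and little compound fluorescence or bead-attachment interference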;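 note: GST-tagged constitutively activated Ras mutant immobilized on beads and multiplexed with other GTPases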).

The structures appear in SMILES notation. For part of these data: Measured potencies and affinities stand elsewhere. The source made the active and inactive calls.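 Rule for the calls, unless noted: active = fitted half-maximal concentration within the tested range, moderate curve steepness, significant signal drop, and little compound fluorescence or bead-linkage interference; inactive = the rest.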

For the compound `CC(C)(C)NC(=O)CSc1nccn1Cc1ccccc1`, the call in test [1], in test [4] and in test [6] was inactive. Further, the fluorescence, percent of control (lower = inhibition) in test [2] stood at 33.3%. In test [3], this compound returned a GTP binding, percent of control of 78.6%. In test [5], this compound had a GTP binding signal, raw median fluorescence (lower = inhibition) (MCF (arbitrary fluorescence units)) of 144.

For the compound `COc1ccc(-c2cc(-c3ccc(O)cc3)nc(N)c2C#N)cc1OC`, the result in test [1], in test [4] and in test [6] was inactive. This compound also displayed a fluorescence, percent of control (lower = inhibition) in test [2] of 32.2%. In test [3], this compound came in with a GTP binding, percent of control of 77.1%. In test [5], this compound showed a GTP binding signal, raw median fluorescence (lower = inhibition) (MCF (arbitrary fluorescence units)) of 184.

As to `O=C(N/N=C/c1ccco1)c1ccc(C(=O)N/N=C/c2ccco2)o1`, the compound was classed as inactive in test [1], in test [4] and in test [6]. For the same compound, the fluorescence, percent of control (lower = inhibition) in test [2] worked out at 32.1%. Further, in test [3], the GTP binding, percent of control was 72.4%. In test [5], this compound registered a GTP binding signal, raw median fluorescence (lower = inhibition) (MCF (arbitrary fluorescence units)) of 184.

Regarding `Cc1ccc(N=Nc2c(N)[nH]n3c(=O)cc(C)nc23)cc1`, the call in test [1], in test [4] and in test [6] was inactive. The compound further yielded a fluorescence, percent of control (lower = inhibition) in test [2] of 48.4%. Further, in test [3], the GTP binding, percent of control came to 61%. The compound further yielded a GTP binding signal, raw median fluorescence (lower = inhibition) (MCF (arbitrary fluorescence units)) in test [5] of 0.

As to `Nc1nonc1-c1nc2ccccc2n1CC(=O)N/N=C/c1ccc(-c2ccccc2C(=O)O)o1`, the outcome in test [1], in test [4] and in test [6] was inactive. This compound also registered a fluorescence, percent of control (lower = inhibition) in test [2] of 30.6%. This compound had a GTP binding, percent of control in test [3] of 68.4%. In test [5], this compound gave a GTP binding signal, raw median fluorescence (lower = inhibition) (MCF (arbitrary fluorescence units)) of 133.

As to `Cc1ccc(N=Nc2c(N)[nH]n3c(=O)c4c(nc23)CCCC4)cc1`, the compound was classed as inactive in test [1], in test [4] and in test [6]. The compound also registered a fluorescence, percent of control (lower = inhibition) in test [2] of 31.3%. In test [3], the GTP binding, percent of control came to 72.8%. In addition, the GTP binding signal, raw median fluorescence (lower = inhibition) (MCF (arbitrary fluorescence units)) in test [5] was found to be 166.

Turning to `NC(=S)N=Nc1c(O)[nH]c2c(Br)cc(Br)cc12`, the compound was called inactive in test [1], in test [4] and in test [6]. This compound also came in with a fluorescence, percent of control (lower = inhibition) in test [2] of 32.3%. Also, in test [3], the GTP binding, percent of control was 73%. For the same compound, in test [5], the GTP binding signal, raw median fluorescence (lower = inhibition) (MCF (arbitrary fluorescence units)) was found to be 198.

Consider `CSc1nc(Cc2ccccc2)cc(=O)[nH]1`, for which the compound was classed as inactive in test [1], in test [4] and in test [6]. This compound also returned a fluorescence, percent of control (lower = inhibition) in test [2] of 36.3%. The GTP binding, percent of control in test [3] turned out to be 80.4%. Further, in test [5], the GTP binding signal, raw median fluorescence (lower = inhibition) (MCF (arbitrary fluorescence units)) is 273.

Consider `O=C(Cc1csc(Nc2nc(=S)[nH]c3ccccc23)n1)NCCCN1CCN(c2cccc(Cl)c2)CC1`, for which the result in test [1], in test [4] and in test [6] was inactive. Also, the fluorescence, percent of control (lower = inhibition) in test [2] is 34.3%. The GTP binding, percent of control in test [3] was determined as 75.8%. Also, in test [5], the GTP binding signal, raw median fluorescence (lower = inhibition) (MCF (arbitrary fluorescence units)) was 192.

On to `Cc1cc2[nH]c3c(c[n+](C)c4ccccc34)c2cc1C`, for which the call in test [1], in test [4] and in test [6] was inactive. The same compound returned a fluorescence, percent of control (lower = inhibition) in test [2] of 35.5%. This compound also yielded a GTP binding, percent of control in test [3] of 78.4%. The GTP binding signal, raw median fluorescence (lower = inhibition) (MCF (arbitrary fluorescence units)) in test [5] is 253.

Regarding `O=C(N/N=C/c1c(O)n(Cc2ccccc2)c(=O)c2ccccc12)c1cccnc1`, the outcome in test [1], in test [4] and in test [6] was inactive. Further, the fluorescence, percent of control (lower = inhibition) in test [2] was 18.5%. Also, the GTP binding, percent of control in test [3] is 75.7%. The GTP binding signal, raw median fluorescence (lower = inhibition) (MCF (arbitrary fluorescence units)) in test [5] worked out at 87.

With `Cc1ccccc1C(=O)Nc1cccc(C(=O)N/N=C/c2cc(Cl)cc([N+](=O)[O-])c2O)c1`, the outcome in test [1], in test [4] and in test [6] was inactive. The compound further gave a fluorescence, percent of control (lower = inhibition) in test [2] of 25.1%. Also, the GTP binding, percent of control in test [3] was found to be 74.6%. This compound returned a GTP binding signal, raw median fluorescence (lower = inhibition) (MCF (arbitrary fluorescence units)) in test [5] of 191.

For the compound `COc1ccc(CN2CCN(CCc3ccccc3)C(CCO)C2)c(O)c1` (stereo unspecified), the result in test [1], in test [4] and in test [6] was inactive. Moreover, in test [2], the fluorescence, percent of control (lower = inhibition) turned out to be 40.6%. This compound also showed a GTP binding, percent of control in test [3] of 82.3%. In test [5], the GTP binding signal, raw median fluorescence (lower = inhibition) (MCF (arbitrary fluorescence units)) stood at 265.

`COc1cc2[nH]c(=S)nc(NCc3cccs3)c2cc1OC`: the call in test [1], in test [4] and in test [6] was inactive. In test [2], this compound came in with a fluorescence, percent of control (lower = inhibition) of 29.5%. Also, the GTP binding, percent of control in test [3] was 67.6%. In test [5], this compound showed a GTP binding signal, raw median fluorescence (lower = inhibition) (MCF (arbitrary fluorescence units)) of 161.

With `CCn1c(SCC(=O)O)nnc1-c1cc2c(C)nn(-c3ccccc3)c2s1`, the call in test [1], in test [4] and in test [6] was inactive. This compound also gave a fluorescence, percent of control (lower = inhibition) in test [2] of 25.1%. In test [3], the GTP binding, percent of control stood at 64.4%. The same compound came in with a GTP binding signal, raw median fluorescence (lower = inhibition) (MCF (arbitrary fluorescence units)) in test [5] of 128.

In the case of `COc1ccc(-c2cc(C(F)(F)F)c3c(n2)sc2c(O)cc(=O)[nH]c23)c(OC)c1`, the call in test [1], in test [4] and in test [6] was inactive. The compound further showed a fluorescence, percent of control (lower = inhibition) in test [2] of 38.1%. In addition, the GTP binding, percent of control in test [3] is 76.3%. In test [5], this compound had a GTP binding signal, raw median fluorescence (lower = inhibition) (MCF (arbitrary fluorescence units)) of 162.
